Assay in all cases: NCI-60 one-dose screen, 48 h (100 = growth as untreated, 0 = no growth, -100 = all killed)
Holding throughout (conditions): 10 µM unless noted

Assay [1] deals with DU-145 prostate.
The subject of assay [2] is K-562 leukemia.
For assay [3], the system named is MALME-3M melanoma.
In assay [4] the test system is MDA-MB-231 breast.
Assay [5] relates to RXF 393 renal.
In assay [6] the test system is SF-268 CNS.
In assay [7] the test system is SF-295 CNS.
For assay [8], the system named is SF-539 CNS.
Assay [9] has as its system UACC-257 melanoma.
Assay [10] has as its system M14 melanoma.

The structures appear in SMILES notation. This is part of a sample that, as a whole, favours compounds with a hit. Of some 83,000 tested, about 20% had one in any assay.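 Each cell line was grown in a 96-well plate and treated with one concentration of compound for 48 hours. Values below 10 were considered active.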 A number with no mark means an inactive call. The source made the active and inactive calls.

On to `COc1cc2c(cc1OCc1ccccc1)C(CC(C)C)=[N+](C)CC2`, for which the growth in assay [1] was 93.6%; in assay [2], 67.2%; in assay [3] it was 85%; in assay [4] it was 93%; in assay [5], 93.9%; in [6], 67.5%. Moreover, the growth was 68.2% in [7], 76.7% in assay [8], 50% in assay [9] and 99.1% in assay [10].

With `[Cl][Hg][c]1cc[c]([Hg][Cl])o1`, the growth was 70.6% in [1]; 7.68% (active) in assay [2]; -51.6% (active) in [3]; 22.7% in assay [4]; 62.1% in assay [5]; 51.3% in assay [6]. The growth in assay [7] was 93.4%; in assay [8], 75%; in assay [9], 65.5%; in assay [10], 14.8%.

Consider `COc1cc(C=Nc2cc(Cl)cc(Cl)c2)ccc1N(CCCl)CCCl`, for which the growth in assay [1] is 98.2%; in assay [2] it was 84.6%; in [3], 74.9%; in assay [4], 65.5%; in assay [5], 82%; in [6], 93%. The growth was 80.8% in assay [7], 89.3% in assay [8], 100% in assay [9] and 92.2% in [10].

Regarding `C[C@@]12CC[C@@H](O)C[C@@H]1CC[C@H]1[C@H]2CC[C@@]2(C)[C@H](c3ccc(=O)oc3)CC[C@@]12O`, the growth in [1] was -97.4% (active); in assay [2], 0.291% (active); in [3], -45.4% (active); in assay [4] it was -33.9% (active); in [5], -39.9% (active); in assay [6], -73.1% (active). For the same compound, the growth in assay [7] is -84.5% (active); in assay [8] it was -85.4% (active); in [9], -78.8% (active); in [10] it was -50.7% (active).

As for `CCCCCCCCOC(=O)CCN1CC1`, the growth in assay [1] is 98.5%; in assay [2], 119%; in assay [3] it was 110%; in [4], 114%; in [5] it was 107%; in assay [6] it was 95.9%. Besides, the growth was 120% in assay [7], 99.4% in assay [8], 103% in assay [9] and 107% in assay [10].

Regarding `CN[C@]1(c2ccccc2Cl)CCCC[C@H]1NCCCN1CCN(C)CC1`, the growth in assay [1] is 108%; in [2], 90.3%; in [3], 104%; in [4], 94.2%; in [5], 97.4%; in assay [6], 94.1%. For the same compound, the growth is 102% in assay [7], 94.8% in assay [8], 102% in [9] and 98.9% in [10].

Consider `CCCCCCCCCCCCCC[P+](CCCCCC)(CCCCCC)CCCCCC`, for which the growth is -100% (active) in assay [1]; 39% in assay [2]; -83.9% (active) in assay [3]; -38.3% (active) in [4]; -97.7% (active) in assay [5]; -4.6% (active) in assay [6]. For the same compound, the growth in [7] is -68.4% (active); in [8], 5.67% (active); in [9], -34.6% (active); in [10] it was -36.5% (active).

For the compound `CCn1c2ccccc2c2cc(C(=O)c3ccc(C)c4ccccc34)ccc21`, the growth in assay [1] was 17.9%; in [2] it was 4.51% (active); in [3] it was 74.4%; in assay [4], 26.4%; in assay [5], 15%; in assay [6], 19.8%. Moreover, the growth in assay [7] was 11.6%; in assay [8], -5.79% (active); in assay [9], 36.9%; in assay [10], 2.37% (active).

With `C/C1=C/C(=O)O[C@@H]2C[C@@H](CC[C@H](C)/C=C\C=C\CC1)O[C@@](O)([C@@H]1CSC(=O)N1CO)C2`, the growth was 22.9% in [1]; 22.2% in [2]; 14% in assay [3]; 13.7% in [4]; -35.4% (active) in [5]; -37.7% (active) in [6]. Also, the growth in assay [7] is 13.5%; in [8], -3.61% (active); in assay [9], 13.9%; in [10], 34.5%.

In the case of `O=C1CC2(CC3(Cl)C(Cl)=C(Cl)C2(Cl)C3(Cl)Cl)C(=O)O1` (stereo not given), the growth is 101% in [1]; 97.9% in [2]; 101% in [3]; 128% in [4]; 107% in assay [5]; 114% in [6]. For the same compound, the growth in assay [7] was 100%; in [8], 114%; in [9] it was 107%; in assay [10] it was 95.4%.

For `COC(=O)[C@@H](C)C[C@H](Cc1ccccc1)NC(=O)c1nc([C@@H](C[C@H](C(C)C)N(C)C(=O)[C@@H](NC(=O)[C@H]2CC(=O)CCN2C)C(C)C)OC(C)=O)sc1C(C)C`, the growth is -11.3% (active) in [1]; 12.3% in assay [2]; 44.3% in assay [3]; 6.36% (active) in assay [4]; 6.58% (active) in assay [5]; 20% in assay [6]. In addition, the growth was -1.71% (active) in assay [7], -18% (active) in assay [8], 77.6% in [9] and -10.3% (active) in assay [10].

For the compound `O=C(c1ccccc1O)c1[nH]c(Cl)c(Cl)c1-n1c(C(=O)c2ccccc2O)cc(Cl)c1Cl`, the growth in assay [1] was 19.2%; in [2], 6.74% (active); in assay [3], -25.5% (active); in assay [4], -31.7% (active); in assay [5] it was -19.4% (active); in assay [6], 4.86% (active). Also, the growth is -25.5% (active) in assay [7], 7.94% (active) in assay [8], -24.9% (active) in assay [9] and -0.41% (active) in assay [10].

`O=[N+]([O-])/C=C\c1ccc(Cl)c(Cl)c1`: the growth was 70% in assay [1]; 11.8% in assay [2]; -0.637% (active) in assay [3]; 74.8% in assay [4]; -79.8% (active) in [5]; 69.2% in assay [6]. The growth in [7] was 98.8%; in assay [8] it was 65.2%; in [9], 69.6%; in assay [10] it was -9.23% (active).
